NS1 inh = blocks influenza NS1 protein function | Potency, µM (series often up to 46.1 µM) | 0.4% of 270,000 active; calls by dose curve; further: actives are rising curves; nearly all actives have a fitted effect of over 50% in size
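OD600 was taken as the measure of yeast growth restored by compound in an NS1-expressing S. cerevisiae strain. Cells had been washed out of glucose medium and diluted 1:100 into galactose -URA medium, pH 6.0.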
CHX counter = affects cycloheximide protein synthesis inhibition readout, counter-screen. max response, %. AID 2314. cell reporter, cycloheximide protein synthesis inhibition counterscreen. 12% of 300,000 active; in the data active means max response mostly above about 13%, no sharp cut-off; inactive means mostly below about 14%; further: read at 38.3 µM for the half of the compounds with a filed dose
Giardia FBPA inh-1 = inhibitors of Giardia lamblia fructose-1,6-bisphosphate aldolase; A8B2U2; 0.71% of 290,000 active; Potency, µM (highest dose often 59.6 µM), most hits filed as inhibitors; purified Giardia FBPA; further: nearly all actives have a fitted effect of over 55% in size
Target sequence (A8B2U2 whole entry, looked up): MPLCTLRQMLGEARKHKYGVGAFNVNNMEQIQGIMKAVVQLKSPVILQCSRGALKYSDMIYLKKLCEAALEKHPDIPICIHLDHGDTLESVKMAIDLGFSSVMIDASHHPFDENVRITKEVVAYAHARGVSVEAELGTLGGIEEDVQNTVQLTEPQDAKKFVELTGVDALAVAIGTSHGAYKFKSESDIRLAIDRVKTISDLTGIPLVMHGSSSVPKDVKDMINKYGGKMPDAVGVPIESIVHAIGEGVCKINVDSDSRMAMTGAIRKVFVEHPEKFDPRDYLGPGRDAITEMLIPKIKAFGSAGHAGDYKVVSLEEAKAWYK
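40 nM FBPA preincubated 10 min at RT with compound (up to 57.5 uM final), then substrate plus GAPDH/TPI/NAD/arsenate coupling and diaphorase/resazurin added. Fluorescence read after 20 min at RT, 525/598 nm.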
LmPK inhibitor = LmPK (Leishmania mexicana) enzyme inhibition | purified LmPK, Kinase-Glo ATP luminescence, 1 h | Q27686 | Potency, µM (doses to about 57.5 µM), actives largely listed as inhibitors | 0.37% of 290,000 active
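Pyruvate kinase activity monitored as ATP production (luciferase luminescence). Conditions: 0.1 nM enzyme, 0.5 mM PEP, 0.1 mM ADP, 1 h, RT; normalized against uninhibited and no-enzyme wells.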
Shiga inhibitor = inhibitors of Shiga toxin in Vero cells | 9.2% of 290,000 active | inhibition, % at 38.7 µM | Vero cells, Shiga toxin protein synthesis inhibition reporter | AID 2315; in the data active means inhibition mostly above about 28%, no sharp cut-off; inactive means mostly below about 43%
Giardia growth = inhibitors of Giardia lamblia growth | shares compounds with Giardia FBPA inh-1 | 5% of 1,500 active | Giardia lamblia trophozoite growth inhibition | Potency, µM (doses to about 57.5 µM), actives largely listed as inhibitors;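 further: trophozoites exposed to compound for 48 h at 37 °C; nearly all actives have a fitted effect of over 70% in size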
Mammal cell tox = toxic to mammalian cells in Giardia aldolase counter-screen | mammalian cell viability counter-screen, qHTS | Potency, µM (doses to about 57.5 µM), usual class: inhibitors | 4% of 1,500 active | shares compounds with Giardia FBPA inh-1;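 further: Chinese hamster ovary cells used as mammalian cytotoxicity surrogate; viability measured as cellular ATP by luminescence; compound exposure lasted 48 h before reading; nearly all actives have a fitted effect of over 60% in size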
Giardia FBPA inh-2 = confirmation of Giardia fructose-bisphosphate aldolase inhibitors | shares compounds with Giardia FBPA inh-1 | 5% of 1,500 active | purified Giardia aldolase enzyme activity, qHTS | AID 2787 | Potency, µM (series often up to 57.5 µM), actives largely listed as inhibitors; further: nearly all actives have a fitted effect of over 45% in size
Rabbit FBPA inh = rabbit FBP aldolase inhibition by Giardia aldolase hits. shares compounds with Giardia FBPA inh-1. Rabbit muscle FBPA enzyme inhibition, selectivity counter-screen. Potency, µM (doses to about 57.5 µM), most hits filed as inhibitors. 4% of 1,500 active. AID 2794; further: nearly all actives have a fitted effect of over 60% in size
Target sequence (P00883 whole entry, looked up): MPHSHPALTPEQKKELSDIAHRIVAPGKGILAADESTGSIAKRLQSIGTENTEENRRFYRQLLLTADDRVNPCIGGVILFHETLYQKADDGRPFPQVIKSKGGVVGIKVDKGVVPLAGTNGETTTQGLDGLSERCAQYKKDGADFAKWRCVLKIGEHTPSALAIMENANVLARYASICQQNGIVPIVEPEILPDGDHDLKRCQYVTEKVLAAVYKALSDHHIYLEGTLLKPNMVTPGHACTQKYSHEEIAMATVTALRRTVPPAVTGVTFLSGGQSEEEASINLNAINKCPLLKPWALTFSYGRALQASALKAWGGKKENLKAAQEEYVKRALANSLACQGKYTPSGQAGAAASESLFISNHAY
GAPDH coupling = counter-screen for Giardia aldolase inhibitors: GAPDH coupling enzyme | 6% of 1,500 active | shares compounds with Giardia FBPA inh-1 | Potency, µM (titrated, usually from 57.5 µM), actives largely listed as inhibitors | GAPDH coupling enzyme counterscreen, biochemical, qHTS | AID 2795; further: nearly all actives have a fitted effect of over 55% in size
Large screens that a line does not name were inactive (follow-up assays come after a bar, where shown); ! = a repeat was not active; [ ] = remark or other dose. In the library only some 14% were active in any assay of this set; here they are far more common. Unless noted, the call rests on the fitted dose curve; in most records, active means well fitted curve in the direction sought with a large enough effect; inconclusive means small, poorly fitted or top-dose-only effect, or another doubt; inactive means no such curve, though single readings can be large; an effect the other way counts as inactive or inconclusive.

COc1ccc(-n2cnnc2SCC(=O)N2CCN(c3ccccc3)CC2)cc1	NS1 inh inconclusive
O=C(Nc1ccc(N2CCOCC2)c2nonc12)C1CCCC1	CHX counter 18, Giardia FBPA inh-1 0.5µM | Giardia growth inactive | Mammal cell tox inactive | Giardia FBPA inh-2 inactive | Rabbit FBPA inh inactive | GAPDH coupling inactive
C=CCSCC=C	none (no result: NS1 inh, CHX counter, LmPK inhibitor, Shiga inhibitor)
C=CCNC(=S)NS(=O)(=O)c1cccs1	Giardia FBPA inh-1 5.6µM (no result: NS1 inh) | Giardia growth inactive | Mammal cell tox inactive | Giardia FBPA inh-2 inactive | Rabbit FBPA inh inactive | GAPDH coupling inactive
Cc1nnc(SCC2=C(C(=O)O)N3C(=O)C(NC(=O)Cn4ncc(Cl)c4C)C3SC2)s1 (centres undefined)	Giardia FBPA inh-1 19.9µM (no result: NS1 inh) | Giardia growth inactive | Mammal cell tox inactive | Giardia FBPA inh-2 inactive | Rabbit FBPA inh inactive | GAPDH coupling inactive
Oc1c(/C=N/c2ncn[nH]2)ccc2ccccc12	CHX counter 26.7, Giardia FBPA inh-1 8.89µM, Shiga inhibitor 65.6 | Giardia growth inactive | Mammal cell tox inactive | Giardia FBPA inh-2 8.91µM | Rabbit FBPA inh 39.8µM | GAPDH coupling inconclusive
O=C(O)[C@@H]1CS[C@@]2(CCCN(Cc3ccccc3)C2)N1	none (no result: CHX counter, Giardia FBPA inh-1, LmPK inhibitor, Shiga inhibitor)
CNC(=S)NNC(=O)c1ccccc1F	none (no result: NS1 inh)
CN(C)c1ccc(C(=S)N2CCN(Cc3ccccc3)CC2)cc1	Giardia FBPA inh-1 6.29µM | Giardia growth inactive | Mammal cell tox inactive | Giardia FBPA inh-2 inactive | Rabbit FBPA inh inconclusive | GAPDH coupling inconclusive
Cc1ccc(C(=O)CCC(=O)Nc2cccc(C)c2)cc1	none
Cc1cccc(CSC2=NCCN2S(=O)(=O)c2ccc(F)cc2)c1	none
Cc1ccc(OCCCN2CCOCC2)cc1	CHX counter 20, Giardia FBPA inh-1 20µM, Shiga inhibitor 20 | Giardia growth inconclusive | Mammal cell tox inactive | Giardia FBPA inh-2 inactive | Rabbit FBPA inh inactive | GAPDH coupling inactive
NC(=S)N/N=C1\c2ccccc2-c2c(C(=O)O)cccc21	Giardia FBPA inh-1 3.98µM | Giardia growth inactive[10.4 µM] | Mammal cell tox inactive | Giardia FBPA inh-2 inactive | Rabbit FBPA inh inactive | GAPDH coupling inactive
O=c1[nH]c(=S)c2ncn(-c3ccccc3)c2[nH]1	Giardia FBPA inh-1 9.98µM | Giardia growth inactive | Mammal cell tox inactive | Giardia FBPA inh-2 inactive | Rabbit FBPA inh inactive | GAPDH coupling inactive
CC(=O)Nc1ccc(C(=O)Nc2cccc(-c3cnc4ccccc4n3)c2)cc1	none (no result: NS1 inh)
COc1ccc2c(c1)nc(SCC(=O)C(C)(C)C)n2C	none
Cn1c(=O)c2c([nH]c(=S)n2Cc2ccc(Cl)cc2)n(C)c1=O	Giardia FBPA inh-1 8.9µM, LmPK inhibitor inconclusive | Giardia growth inactive | Mammal cell tox inactive | Giardia FBPA inh-2 inactive | Rabbit FBPA inh inactive | GAPDH coupling inactive
COc1ccc(/C=N/NC(=O)c2cc(-c3ccccc3)nc3ccccc23)c(C(=O)O)c1OC	none
S=C(c1ccc(Br)cc1)N1CCN(Cc2ccccc2)CC1	Giardia FBPA inh-1 14.1µM | Giardia growth inconclusive | Mammal cell tox inactive | Giardia FBPA inh-2 inconclusive | Rabbit FBPA inh inconclusive | GAPDH coupling inconclusive
O=S(=O)(NNc1nccc(C(F)(F)F)n1)c1cccc(Cl)c1Cl	Giardia FBPA inh-1 16µM | Giardia growth inactive | Mammal cell tox inactive | Giardia FBPA inh-2 inconclusive | Rabbit FBPA inh inconclusive | GAPDH coupling inconclusive
COc1ccc(CN(C)S(=O)(=O)c2nnc(NC(=O)c3ccc(C)cc3)s2)cc1OC	Giardia FBPA inh-1 25µM | Giardia growth inactive | Mammal cell tox inactive | Giardia FBPA inh-2 inconclusive | Rabbit FBPA inh inconclusive | GAPDH coupling 20µM
O=C1CCC(C(=O)N2CCCC(C(=O)c3ccc4c5c(cccc35)CC4)C2)=NN1 (centres undefined)	none
Cc1snc2sc(C(=O)c3ccc(F)cc3)c(N)c12	CHX counter 26, Giardia FBPA inh-1 6.3µM, Shiga inhibitor 77 | Giardia growth inactive | Mammal cell tox inactive | Giardia FBPA inh-2 40µM | Rabbit FBPA inh inconclusive | GAPDH coupling inconclusive
COc1ccc([C@@H]2CC(=O)c3c(O)cc(O[C@@H]4O[C@H](CO)[C@@H](O)[C@H](O)[C@H]4OC4O[C@@H](C)[C@H](O)[C@@H](O)[C@H]4O)cc3O2)cc1O (some centres undefined)	none (no result: NS1 inh, LmPK inhibitor)
O=C(COC(=O)c1n[nH]c2ccccc12)NC(=O)NC1CCCC1	none
CCN(CC)C(=S)SCC(=O)Nc1ccc(F)cc1	none
CCOc1ccc(OCCOCCN2CCCC2)cc1	Giardia FBPA inh-1 28µM | Giardia growth inconclusive | Mammal cell tox inactive | Giardia FBPA inh-2 inactive | Rabbit FBPA inh inactive | GAPDH coupling inactive
COc1ccc(OC)c(N=c2ssnc2Cl)c1	Giardia FBPA inh-1 18µM | Giardia growth inconclusive | Mammal cell tox inactive | Giardia FBPA inh-2 inactive | Rabbit FBPA inh inactive | GAPDH coupling inactive
CN1C(=O)[C@H]2[C@@H](/C=C/c3ccccc3)N3C(=O)CN(CC4CC4)C(=O)[C@@]3(C)[C@H]2C1=O	none
Clc1ccc(-c2nc3sccn3c2/C=N/OCc2ccc(Cl)c(Cl)c2)cc1	none (no result: NS1 inh, LmPK inhibitor)
COC(=O)NNC(=O)c1ccccc1OC	none
Cc1ccccc1CN1CCC(n2nccc2NC(=O)CCOc2ccccc2)CC1	none (no result: Giardia FBPA inh-1)
CNC(=O)/C(C#N)=C\c1ccc(CNS(=O)(=O)c2ccc(Cl)cc2)o1	none
CN(C)/C=C/C(=O)c1ccc(OCCN(C)c2ccccn2)cc1	none
Cc1c(N2C(=O)/C(=C3\C(=O)N(CC(=O)O)c4ccccc43)SC2=S)c(=O)n(-c2ccccc2)n1C	Giardia FBPA inh-1 10µM | Giardia growth inactive | Mammal cell tox inactive | Giardia FBPA inh-2 inconclusive | Rabbit FBPA inh inactive | GAPDH coupling inconclusive
N=C(N)SCCc1ccc(OCc2ccc([N+](=O)[O-])cc2)cc1	none (no result: NS1 inh, CHX counter, LmPK inhibitor, Shiga inhibitor)
Cc1cc(NC(=O)CSc2nc3c(c(=O)n2Cc2ccccc2)SC(C)C3)no1 (centres undefined)	none
NC(=O)c1cccc2c1-c1ccccc1/C2=N/NC(N)=S	Giardia FBPA inh-1 11.2µM | Giardia growth inactive | Mammal cell tox inactive | Giardia FBPA inh-2 inactive | Rabbit FBPA inh inactive | GAPDH coupling inactive
C=CCNC(=S)Nc1ccccc1-c1nnc2n1CCCCC2	Giardia FBPA inh-1 13µM | Giardia growth inactive[10.4 µM] | Mammal cell tox inactive | Giardia FBPA inh-2 inactive | Rabbit FBPA inh inactive | GAPDH coupling inactive
Cc1nnc(SCC2=C(C(=O)O)N3C(=O)C(NC(=O)c4cccc(F)c4F)C3SC2)s1 (centres undefined)	Giardia FBPA inh-1 14.1µM (no result: NS1 inh) | Giardia growth inactive[10.4 µM] | Mammal cell tox inactive | Giardia FBPA inh-2 inactive | Rabbit FBPA inh inactive | GAPDH coupling inactive
O=C(NC(Cc1cnc[nH]1)C(=O)O)c1ccccc1 (centres undefined)	none (no result: NS1 inh)

Compound activity: PubChem, National Center for Advancing Translational Sciences (NCATS)
